Calls of active or inactive are those of the source. The calls were made as follows: active = hit-call score of the fitted dose curve at least 0.9, where 1 is the maximum; inactive = score below 0.9.

A short description of the assay: ATG_PBREM_CIS: Attagene CIS-FACTORIAL HepG2 Assay for human Phenobarbital-responsive Enhancer Module (PBREM) (AID 2282955). The conditions noted are these: HepG2 PBREM cis-reporter, Attagene multiplexed transcription; actives raise or lower the signal. On the procedure: ATG_CIS is a cell-based, multiplexed-readout assay that uses HepG2, a human liver cell line, with measurements taken at 24 hours after chemical dosing in a 24-well plate.ATG_PBREM_CIS is one of 52 assay component(s) measured or calculated from the ATG_CIS assay. It is designed to make measurements of mRNA induction, a form of inducible reporter, as detected with fluorescence intensity signals by Reverse transcription polymerase chain reaction (RT-PCR) and Capillary electrophoresis technology.Data from the assay component ATG_PBREM_CIS was analyzed into 1 assay endpoint. This assay endpoint, ATG_PBREM_CIS, was analyzed with bidirectional fitting relative to DMSO as the negative control and baseline of activity. Using a type of inducible reporter, measures of mRNA for gain or loss-of-signal activity can be used to understand the reporter gene at the transcription factor-level as they relate to the gene NR1I3. Furthermore, this assay endpoint can be referred to as a primary readout, because this assay has produced multiple assay endpoints where this one serves a reporter gene function. To generalize the intended target to other relatable targets, this assay endpoint is annotated to the nuclear receptor intended target family, where the subfamily is non-steroidal.
Human liver HepG2 cells are transiently transfected with multiple reporter transcription units (MRTUs) in 6-well plates using FuGene 6 reagent (Roche; 3 ml FuGene/1 mg DNA). The MRTU constructs are regulated by a cis-regulating element (promoter). […] A major difference between the CIS and TRANS system is that in CIS activities of endogenous TFs are measured, whereas the TRANS assay evaluates changes in activities of exogenous, chimeric NR-Gal4 proteins. […] At the end of 24 hour incubation, total RNA was isolated using TriZol reagent (Invitrogen). The isolated RNA is then reverse-transcribed using oligo(dT) primer and Mo-MLV reverse transcriptase (Invitrogen) with DNAse I (Ambion) treatment for 30 min. The one-tenth of the produced cDNA was amplified by PCR using Taq DNA polymerase (Invitrogen) and two reporter sequence-specific primers. The PCR products were fluorescently labeled by primer extension with 6-arboxyfluorescein (6-FAM) 5'-labeled reporter sequence-specific primer (2 min at 95 C, 20 s at 68 C and 10 min at 72 C) and these products were digested with 5U of HpaI (New England Biolabs) for 2h at 37 C. The fragments were purified using Qiaquick PCR columns (Qiagen), analyzed on an ABI 3130xL genetic analyzer (Applied Biosystems) with peak positions identified by using a set of X-rhodamine (ROX)-labeled MapMarker1000 molecular weight standards (BioVentures). The raw capillary electrophoresis data was processed using Attagraph software (Attagene).
As to `CCCCCOC(=O)CCC`, the result was inactive.

Consider `CC(C)(N)CO`, for which the outcome was inactive. Turning to `CC1(C)C(=O)N(Br)C(=O)N1Cl`, the result was inactive. On the same count and under the same terms, under `Clc1ccc(Cl)c(Cl)c1Cl` stands “inactive”; under `NNc1nc(-c2ccc(N)cc2)cs1`, “inactive”; under `O=C(Cl)c1cccc(C(=O)Cl)c1`, “inactive”. Still for that read-out and setting: to `O=C1c2ccccc2C(=O)N1SC1CCCCC1` belongs “inactive”; to `O=c1[nH]c(=O)n([C@H]2CCCO2)cc1F`, “inactive”. For `CSc1nnc(C(C)(C)C)c(=O)[nH]1`, the result was inactive.

For the compound `OCCCCCO`, the outcome was inactive. Same read-out and setting: to `BrC1CCC(Br)C(Br)CCC(Br)C(Br)CCC1Br` (stereo not given) belongs “inactive”; to `NC(N)=NC(=O)c1nc(Cl)c(N)nc1N`, “inactive”; to `Cc1cccc(Nc2ccccc2C(=O)O)c1C`, “inactive”. Turning to `CCCCCCC#CC(=O)OC`, the outcome was inactive. As for `C#C[C@]1(O)CC[C@H]2[C@@H]3CCC4=Cc5oncc5C[C@]4(C)[C@H]3CC[C@@]21C`, the AC50 (in general, the concentration giving half of the maximal activity seen) was 5.83 µM (active).

For the compound `NCCCN1CCOCC1`, the outcome was inactive.

In the case of `CCOC(=O)c1ccccc1OC`, the outcome was inactive. The same measure, in the same setting: under `CCCCCCCCCCCCCC(=O)O` stands “inactive”. Regarding `COc1c(Cl)c(Cl)c(Cl)c(Cl)c1Cl`, the result was inactive. With `CC(C)=CCC/C(C)=C/COC=O`, the result was inactive. Take `CC(=O)C(=O)O`: the result was inactive. On the same count and under the same terms, under `CC1(C)[C@@H]2CC[C@@]1(C)[C@H](O)C2` stands “inactive”; under `CN(C)CCOCCN(C)C`, “inactive”.

With `CC(C)(C#N)c1cc(Cn2cncn2)cc(C(C)(C)C#N)c1`, the outcome was inactive.

Consider `C=CC(=O)OCC(O)COc1ccccc1` (stereo not given), for which the outcome was inactive. The same measure, in the same setting: to `CNC[C@H](O)c1cccc(O)c1` belongs “inactive”; to `COc1cc(C)cc(O)c1`, “inactive”; to `Clc1cccc(Cl)n1`, “inactive”. With `CC(=O)OCC=Cc1ccccc1`, the result was inactive. Still for that read-out and setting: to `CN(C)C(=N)N=C(N)N` belongs “inactive”; to `O=C(O)c1snc(Cl)c1Cl`, “inactive”; to `CCCCNC(=O)NS(=O)(=O)c1ccc(N)cc1`, “inactive”. With `c1ccc(CCCc2ccccn2)cc1`, the AC50 is 67 µM (active).

`CCN(CC)c1ccc2c(-c3ccccc3C(=O)O)c3ccc(=[N+](CC)CC)cc-3oc2c1`: the outcome was inactive. As to `CC1CCC2CC1C2(C)C` (stereo not given), the outcome was inactive. `O=C1CCCCCCCCCCOCCCCO1`: the outcome was inactive. Still for that read-out and setting: to `CC(O)C(C)O` (stereo not given) belongs “inactive”. As for `CC(C)c1cccc(O)c1`, the outcome was inactive. The same measure, in the same setting: to `CC1CCC(C(C)(C)O)CC1` (stereo not given) belongs “inactive”; to `COC(=O)c1ccc(C)cc1`, “inactive”.
